# Values joined by “and” are separate entries in the source; they are usually repeats but may differ in a detail not shown here. Equal entries are not always repeated. This is part of a sample that, as a whole, favours compounds with a hit. Of some 83,000 tested, about 20% had one in any assay.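 Results are percent growth after 48 hours of single-concentration exposure. 100 means growth as in untreated cells, lower positive values show inhibition; negative values down to -100 show cell death.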 Active and inactive are the calls of the source. How the source made its calls: active means growth percent below 10; inactive means the rest.
# Experiments:
# Experiment in all cases: NCI-60 one-dose screen, 48 h (100 = growth as untreated, 0 = no growth, -100 = all killed)
# Conditions in all cases: 10 µM unless noted
# NCI-H23 lung = system: NCI-H23 lung
# NCI-H226 lung = system: NCI-H226 lung
# NCI-H322M lung = system: NCI-H322M lung
# HOP-62 NSCLC = system: HOP-62 NSCLC
# NCI-H460 lung = system: NCI-H460 lung
# HOP-92 NSCLC = system: HOP-92 NSCLC
# NCI-H522 lung = system: NCI-H522 lung
# A549/ATCC NSCLC = system: A549/ATCC NSCLC
# 786-0 renal = system: 786-0 renal
# COLO 205 colon = system: COLO 205 colon
# DU-145 prostate = system: DU-145 prostate
# K-562 leukemia = system: K-562 leukemia
# MALME-3M melanoma = system: MALME-3M melanoma
# MDA-MB-231 breast = system: MDA-MB-231 breast
# RXF 393 renal = system: RXF 393 renal
# SF-268 CNS = system: SF-268 CNS
# SF-295 CNS = system: SF-295 CNS
# SF-539 CNS = system: SF-539 CNS
# UACC-257 melanoma = system: UACC-257 melanoma
# M14 melanoma = system: M14 melanoma
Structure (SMILES),growth (NCI-H23 lung),growth (NCI-H226 lung),growth (NCI-H322M lung),growth (HOP-62 NSCLC),growth (NCI-H460 lung),growth (HOP-92 NSCLC),growth (NCI-H522 lung),growth (A549/ATCC NSCLC),growth (786-0 renal),growth (COLO 205 colon),growth (DU-145 prostate),growth (K-562 leukemia),growth (MALME-3M melanoma),growth (MDA-MB-231 breast),growth (RXF 393 renal),growth (SF-268 CNS),growth (SF-295 CNS),growth (SF-539 CNS),growth (UACC-257 melanoma),growth (M14 melanoma)
O=C1Cc2ccccc2C(=O)N1,103% (inactive),101% (inactive),96.3% (inactive),84.6% (inactive),110% (inactive),49.9% (inactive),77.2% (inactive),86.1% (inactive),82.1% (inactive),99.2% (inactive),112% (inactive),46.9% (inactive),104% (inactive),44.1% (inactive),99.1% (inactive),97% (inactive),102% (inactive),103% (inactive),89.4% (inactive),95.3% (inactive)
O=S(=O)(O)c1ccc2cc(O)ccc2c1,98.3% (inactive),98% (inactive),99.2% (inactive),99.7% (inactive),102% (inactive),88.8% (inactive),90% (inactive),111% (inactive),104% (inactive),103% (inactive),112% (inactive),103% (inactive),101% (inactive),108% (inactive),109% (inactive),106% (inactive),110% (inactive),102% (inactive),105% (inactive),103% (inactive)
CCN(CC)Cc1cc2[nH]c3c4ccc(Cl)cc4ncc3c2cc1OC,68.4% (inactive),84.1% (inactive) and 93.4% (inactive),93.2% (inactive) and 87.2% (inactive),80.7% (inactive) and 87.9% (inactive),0.598% (active) and 14% (inactive),60.6% (inactive) and 78% (inactive),244% (inactive) and 12.6% (inactive),19.6% (inactive) and 44.1% (inactive),81% (inactive) and 86.3% (inactive),-16.9% (active) and 1.13% (active),10.7% (inactive),-45.5% (active),77.2% (inactive) and 107% (inactive),-4.73% (active) and 16.6% (inactive),-43.2% (active) and -29.8% (active),22.9% (inactive) and 89.1% (inactive),102% (inactive) and 90.9% (inactive),-73.3% (active) and -71.9% (active),94.5% (inactive) and 104% (inactive),-49.3% (active) and -42.6% (active)
COc1ccc(C(=O)C(O)c2ccc(OC)cc2)cc1 (stereo not given),98.4% (inactive) and 92.7% (inactive),92.5% (inactive) and 96.2% (inactive),96.6% (inactive) and 102% (inactive),109% (inactive) and 108% (inactive),104% (inactive) and 105% (inactive),96.2% (inactive),102% (inactive),109% (inactive) and 103% (inactive),103% (inactive),110% (inactive) and 108% (inactive),110% (inactive) and 103% (inactive),101% (inactive) and 103% (inactive),92.2% (inactive) and 103% (inactive),104% (inactive) and 112% (inactive),125% (inactive) and 103% (inactive),103% (inactive) and 101% (inactive),104% (inactive) and 107% (inactive),105% (inactive) and 103% (inactive),104% (inactive) and 101% (inactive),101% (inactive) and 99.9% (inactive)
COc1ccc(/C=N/Nc2nc3ccccc3s2)cc1,105% (inactive),99.4% (inactive),86.7% (inactive),91.9% (inactive),97.3% (inactive),81.6% (inactive),89% (inactive),93.9% (inactive),111% (inactive),84.1% (inactive),105% (inactive),93.2% (inactive),44.2% (inactive),86% (inactive),97.5% (inactive),106% (inactive),97.1% (inactive),94% (inactive),103% (inactive),87.7% (inactive)
COC(=O)CCOc1ccccc1,85.4% (inactive),105% (inactive),103% (inactive),101% (inactive),101% (inactive),86.2% (inactive),87.9% (inactive),85% (inactive),95.3% (inactive),118% (inactive),110% (inactive),71.7% (inactive),91.8% (inactive),110% (inactive),89% (inactive),108% (inactive),130% (inactive),101% (inactive),82.8% (inactive),106% (inactive)
O=C1c2cccnc2-c2ncccc21,105% [100 µM] (inactive),90% [100 µM] (inactive),101% [100 µM] (inactive),96.9% [100 µM] (inactive),111% [100 µM] (inactive),96.7% [100 µM] (inactive),104% [100 µM] (inactive),97.7% [100 µM] (inactive),93.1% [100 µM] (inactive),123% [100 µM] (inactive),112% [100 µM] (inactive),115% [100 µM] (inactive),103% [100 µM] (inactive),118% [100 µM] (inactive),109% [100 µM] (inactive),106% [100 µM] (inactive),103% [100 µM] (inactive),104% [100 µM] (inactive),98% [100 µM] (inactive),104% [100 µM] (inactive)
Nc1ccccc1SC1CC(=O)N(c2ccc(I)cc2)C1=O (stereo not given),89.8% (inactive),102% (inactive),108% (inactive),80.5% (inactive),92.6% (inactive),100% (inactive),77.4% (inactive),87.1% (inactive),105% (inactive),95.3% (inactive),92.7% (inactive),82.9% (inactive),75.6% (inactive),91% (inactive),115% (inactive),84.1% (inactive),93.8% (inactive),89.6% (inactive),89.2% (inactive),88% (inactive)
CCc1ccccc1-n1[nH]c(C)c(C=N)c1=O,102% (inactive),89% (inactive),106% (inactive),135% (inactive),109% (inactive),98.6% (inactive),102% (inactive),126% (inactive),112% (inactive),120% (inactive),118% (inactive),96.5% (inactive),94.4% (inactive),106% (inactive),103% (inactive),114% (inactive),99.3% (inactive),100% (inactive),116% (inactive),109% (inactive)
COc1ccc(CCO)cc1,110% (inactive),92.8% (inactive),99% (inactive),96.2% (inactive),108% (inactive),86.4% (inactive),88.6% (inactive),92.9% (inactive),99.3% (inactive),96.3% (inactive),110% (inactive),82.9% (inactive),92.1% (inactive),102% (inactive),105% (inactive),105% (inactive),103% (inactive),101% (inactive),96.4% (inactive),103% (inactive)
NNC(=O)Nc1ccccc1,100% (inactive),95.2% (inactive),96.1% (inactive),103% (inactive),104% (inactive),90.8% (inactive),107% (inactive),113% (inactive),99.8% (inactive),99.1% (inactive),106% (inactive),102% (inactive),99.6% (inactive),91.2% (inactive),108% (inactive),100% (inactive),96.3% (inactive),97% (inactive),108% (inactive),107% (inactive)
N#CC1c2ccccc2C=CN1C(=O)c1ccccc1 (stereo not given),104% (inactive) and 112% (inactive),103% (inactive) and 89.1% (inactive),105% (inactive) and 103% (inactive),126% (inactive) and 101% (inactive),106% (inactive) and 98.9% (inactive),75.5% (inactive),103% (inactive) and 91.7% (inactive),104% (inactive) and 107% (inactive),107% (inactive) and 102% (inactive),126% (inactive) and 157% (inactive),108% (inactive) and 94.1% (inactive),99.6% (inactive) and 112% (inactive),94.8% (inactive) and 108% (inactive),96% (inactive) and 94.1% (inactive),136% (inactive) and 118% (inactive),111% (inactive) and 84.8% (inactive),101% (inactive) and 93.3% (inactive),112% (inactive) and 86.6% (inactive),103% (inactive) and 113% (inactive),99.9% (inactive) and 98.7% (inactive)

# Reference: PubChem BioAssay (NCI)
